CCT chaperon mod – modulators of cytosolic chaperonin (CCT/TRiC) activity; purified chaperonin ATPase assay, HTRF ADP detection, 30 min; activity change, % (concentration not given with the values), hits read low; hit rate 0.3% among 360,000; in the data active = activity change below about -30%; note: % is set by controls: 0 for no effect and ±100 for the full control effect
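ATPase activity: ADP formed was measured by HTRF Transcreener (665/615 nm ratio) after 30 min at 37 deg C with 10 uM ATP. Compounds screened at one 76 uM concentration against 40 or 20 nM TRiC in Tris pH 7.4/KCl/MgCl2/DTT buffer.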
Mm-Cpn inhibitor – inhibitors of Methanococcus maripaludis chaperonin TRiC (MmCpn) | purified Mm-Cpn ATPase, ADP Transcreener TR-FRET | Potency, µM (titrated, usually from 76.9 µM), for the others: at the top dose activity, negative = inhibition, actives largely listed as inhibitors | hit rate 0.031% among 330,000 | AID 504842; note: potency is the fitted concentration of half-maximal effect; % is set by controls: 0 for no effect and ±100 for the full control effect; nearly all actives have a fitted effect of over 80% in size
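Eu-cryptate anti-ADP/ADP-d2 competition gives a ratio inversely related to ADP. Enzyme at 25 nM was pre-exposed to compound for 10 min, then given 10 uM ATP for 30 min, 37°C throughout.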
B2AR arrestin – recruits beta-arrestin to the human beta2-adrenergic receptor; P07550; hit rate 0.02% among 330,000; Potency, µM (series often up to 46.1 µM), for inactives: at the highest dose activation, actives largely listed as activators; beta-arrestin recruitment to beta2AR, cell-based reporter;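 note: potency is the fitted concentration of half-maximal effect; 0% = DMSO controls and full agonism = EC100 isoproterenol or metaproterenol; nearly all actives have a fitted effect of over 65% in size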
Target sequence (P07550 whole entry, looked up): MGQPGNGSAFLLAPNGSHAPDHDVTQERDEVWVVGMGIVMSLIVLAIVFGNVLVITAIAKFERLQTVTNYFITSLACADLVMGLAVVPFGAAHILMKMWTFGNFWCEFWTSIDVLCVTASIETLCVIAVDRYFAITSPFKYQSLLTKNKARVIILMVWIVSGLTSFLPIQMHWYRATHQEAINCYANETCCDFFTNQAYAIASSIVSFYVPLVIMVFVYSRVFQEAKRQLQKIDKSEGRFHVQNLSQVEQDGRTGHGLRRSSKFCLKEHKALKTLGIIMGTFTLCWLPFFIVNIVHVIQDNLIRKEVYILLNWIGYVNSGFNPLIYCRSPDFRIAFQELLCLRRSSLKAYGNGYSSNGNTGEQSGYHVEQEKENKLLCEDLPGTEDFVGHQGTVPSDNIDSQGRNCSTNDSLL
TCR act – T cell receptor activation. primary human leukocytes, anti-CD3, IL-2 HTRF, 48 h. Potency, µM (titrated, usually from 9.22 µM), for the others: at the highest dose activation of IL-2 secretion, usual class: activators. 330,000 tested, under 10 active. AID 504894; note: % of control where 0% means no effect
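Primary human leukocytes receive a-CD3 beads and test compound and are incubated 48 hr. Secreted IL-2 is then assayed by HTRF, measuring 665nm acceptor emission after 320nm excitation of the europium donor.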
TSHR antagonist – blocks TSH signaling through the human TSH receptor | P16473 | TSHR-expressing cells, TSH-stimulated cAMP HTRF, 2 h; stronger effect = lower value | activity change, negative = inhibition, % at 11.5 µM | hit rate 0.2% among 330,000 | AID 504810;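 active = activity change below a set negative limit, meaning inhibition stronger than a set level, cut at about -70% in these data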; note: % is set by controls: 0 for no effect and ±100 for the full control effect
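Inhibition of cAMP made by TSHR-expressing cells under TSH stimulation (4nM final, EC80; 2 h, 37 deg C) is quantified with a one-step lysis HTRF kit, anti-cAMP cryptate versus cAMP-d2.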
The depositor's hits bear a star; ? = inconclusive; . = no result given; [ ] = another dose, or the depositor's remark. Compounds with a hit are over-represented: about 0.5% of the library has one in this group of screens. Unless noted, calls come from the whole dose curve; as a rule, active = well fitted curve in the direction sought with a large enough effect; inconclusive = small, poorly fitted or top-dose-only effect, or another doubt; inactive = no such curve, though single readings can be large; an effect the other way counts as inactive or inconclusive.

SMILES	CCT chaperon mod	Mm-Cpn inhibitor	B2AR arrestin	TCR act	TSHR antagonist
CCOC(=O)c1c(N)sc(C(=O)N2CCOCC2)c1C	-4	-2%	0%	2%[46.1 µM]	-4
Cc1ccc(-c2cc(C(=O)Nc3ccc4c(c3)OCCO4)c3ccccc3n2)cc1	-33*	-20%	0%	6%	0
COc1cc(/C=N/NC(=S)NC2CC3CCC2C3)ccc1O (configuration not stated)	1	2%	3%	-3%	0
CN(CC(=O)Nc1ccc(F)cc1)C(=O)COC(=O)c1ccc(-c2ccccc2)cc1	-31*	-1%	0%	-4%	0
O=C(CC1(O)C(=O)Nc2ccccc21)c1cccc(Br)c1 (configuration not stated)	-1	0%	0%	-6%[46.1 µM]	-2
CCCCCCN1CCN(C2CN(Cc3cn(Cc4ccccc4)nn3)S(=O)(=O)C2)CC1 (configuration not stated)	-32*	.	.	.	.
O=C(Cc1c[nH]c2ccccc12)NCc1ccc2c(c1)OCO2	-38*	-3%	0%	-1%	5
C(=C\c1ccccc1)/C=N/Nc1nc(N2CCOCC2)nc(N2CCOCC2)n1	-1	0%	0%	0%	-7
COc1ccc(NC(=O)CNC(=O)c2nn(-c3ccc(OC)cc3OC)c(=O)c3ccccc23)c(OC)c1	-56*	1%	0%	0%	-6
Cc1cccc(NC(=O)CCc2ccccc2)c1C	-49*	1%	-2%	.	8
Cc1cccc(C(=O)Nc2cccc(Br)c2)c1[N+](=O)[O-]	-2	1%	0%	1%	-1
Cc1ccc(NC(=O)CCc2nnc3ccc(NCc4ccco4)nn23)nc1	0	3%	0%	6%	-96*
CCCN(C(=O)C1CCCN(c2ncnc3c2nc2n3CCCCC2)C1)c1ccc(F)cc1 (configuration not stated)	1	0%	0%	-6%	-7
COc1ccccc1/C=C(/CC(=O)NCc1ccccc1)c1nc2ccccc2s1	-34*	-3%	0%	3%[46.1 µM]	-10
C=CCN1C(=O)/C(=C/c2ccc(OC(C)=O)c(OCC)c2[N+](=O)[O-])SC1=S	3	-24%	0%	-3%	-92*
COc1ccc(Br)cc1S(=O)(=O)n1c([N+](=O)[O-])cnc1C	-3	0%	-1%	0%	1
COCCn1c(Br)nc2c1c(=O)n(C)c(=O)n2C	-42*	-7%	-1%	1%	4
CC(=O)Nc1ccc(N=NC2C(=O)N(C(N)=S)N=C2C)cc1 (configuration not stated)	1	0%	0%	-6%	-7
Cc1ccc(/C(O)=C2\C(=O)C(=O)N(CCCN3CCOCC3)C2c2ccccc2F)cc1 (configuration not stated)	-40*	.	.	.	.
C/C(=N\N=C1\NC(=O)C(CC(=O)Nc2ccc(Cl)cc2)S1)c1ccco1 (configuration not stated)	-8	-5%[15.4 µM]	0%	3%	-3
Cc1c(C#N)c(NC(=O)CCl)n(Cc2ccc(F)cc2)c1C	-3	0%	0%	1%	-1
CN(C)S(=O)(=O)c1cccc(NC(=O)c2cc(-c3cccs3)nc3ccccc23)c1	-32*	?	-3%	3%[46.1 µM]	?
COc1ccc(N(CC(=O)Nc2cc(Cl)ccc2C)S(=O)(=O)c2c(C)n[nH]c2C)cc1	-59*	-5%	0%	4%	-15
O=C(Nc1ccc2c(c1)OCCO2)c1oc2ccccc2c1NC(=O)C1CC1	-45*	4%	0%	6%	-17
O=C(O)C1CCCN1S(=O)(=O)c1cc(Cl)ccc1Cl (configuration not stated)	-56*	0%	0%	-6%	24
SMILES	CCT chaperon mod	Mm-Cpn inhibitor	B2AR arrestin	TCR act	TSHR antagonist
CCNC(=S)N(Cc1ccco1)Cc1cc2cc(OCC)ccc2[nH]c1=O	1	-2%	0%	-12%	6
O=C(NCc1ccccc1)[C@@H]1CCCN1C(=O)[C@@H]1CCCN1C(=O)c1ccc(Cl)cc1Cl	-1	.	.	.	.
C=CCOc1ccc(-c2nc3c(c(=O)[nH]c(=O)n3CCCC)n2C)cc1OC	-2	1%	0%	-3%	-1
COc1ccc(CCNC(=O)CCCn2c(=O)c3cccn3c3cccnc32)c(OC)c1OC	-3	-8%	0%	-4%	1
COc1ccc(/C=C/C(=O)O)cc1S(=O)(=O)NC1CCS(=O)(=O)C1 (configuration not stated)	-97*	-6%	0%	-6%	-3
Cc1ccc(OCCn2c(Br)nc3c2c(=O)n(C)c(=O)n3C)cc1	-1	-6%	-1%	-1%[46.1 µM]	-1
CC(NCc1ccncc1)C12CC3CC(CC(C3)C1)C2 (configuration not stated)	-4	-1%	0%	-1%	21
Cn1nnnc1Sc1ncnc2scc(-c3ccc(-c4ccccc4)cc3)c12	.	?	2%	4%	-34
FC(F)(F)c1cccc(-c2ccn3ncnc3n2)c1	-56*	2%	0%	1%	-8
CCOC(=O)/C(C#N)=C/Nc1ccsc1C(=O)OC	-49*	1%	?	-2%	-6
CCOC(=O)CCCCCC(=O)Nc1ccc2c(c1)C(=O)N([C@H](C)CO)C[C@H](C)[C@@H](CN(C)C(=O)Nc1ccccc1)OCCCC[C@@H](C)O2	-2	.	.	.	.
COc1ccc(Br)cc1/C=N/NC(=O)CN1CCCCC1	0	1%	0%	-5%	-122*
CCOC(=O)N1CCN(C(=S)NC(=O)C2CCCC2)CC1	-71*	-1%	7%	0%	-3
CC1CCCCN1CCNC(=O)C1CCCN(S(=O)(=O)c2cccc3nsnc23)C1 (configuration not stated)	1	2%	0%	-1%	9
COc1ccc(NC2=Nc3ccccc3N3C2=Nc2c(c(C)nn2-c2ccc(C)cc2)C3c2cccnc2)cc1 (configuration not stated)	-45*	-1%	0%	-6%	12
CCOc1ccc(OCCC(=O)OCC(=O)Nc2ccc(Cl)cn2)cc1	-33*	2%	0%	-5%	-6
COc1ccc(-c2cc(C(=O)Nc3cc(OC)c(OC)c(OC)c3)no2)cc1	-34*	0%	-1%	-2%	-2
CSC1=NSC2=NC(=O)/C(=C\c3ccc(OC(=O)c4ccco4)cc3)C(=N)N12	0	1%	0%	-1%	-10
CCn1c(C)cc2c(c1=O)C(c1ccncc1)C(C#N)=C(N)O2 (configuration not stated)	1	0%	0%	2%	-11
C=CCN(CC=C)C(=S)NC(=O)/C=C/c1ccc(OC)cc1	-2	1%	0%	-4%[46.1 µM]	1
COc1ccc(S(=O)(=O)N2CCOCC2)cc1NC(=O)COc1ccc2ccc(=O)oc2c1	0	1%	0%	-2%[46.1 µM]	-10
Cc1ccc(NC(=O)[C@@H](C)NC(=O)[C@@H]2Cc3ccccc3CN2)cc1	-1	3%	0%	-5%	-8
O=C(Nc1nc(-c2ccccc2)cs1)C1CCCN(S(=O)(=O)c2cccc([N+](=O)[O-])c2)C1 (configuration not stated)	2	1%	0%	3%	-19
COc1ccc2[nH]c3c(NCCN(C(C)C)C(C)C)ncnc3c2c1	-52*	-4%	-1%	0%	-6

Screening data from PubChem.
